Out of some 310,000 compounds screened, about 2,200 (0.71%) showed an effect of 50% or more. The effect is printed as a negative number. The full list was thinned out, with strong results kept by preference.
These compounds were tested against human ether-à-go-go-related gene (hERG) potassium channel (human, UniProt Q12809) (assay: primary screen, population patch clamp on CHO cells stably expressing hERG; higher = less effect of the substance).
Sequence of human ether-à-go-go-related gene (hERG) potassium channel (Q12809 whole entry, looked up): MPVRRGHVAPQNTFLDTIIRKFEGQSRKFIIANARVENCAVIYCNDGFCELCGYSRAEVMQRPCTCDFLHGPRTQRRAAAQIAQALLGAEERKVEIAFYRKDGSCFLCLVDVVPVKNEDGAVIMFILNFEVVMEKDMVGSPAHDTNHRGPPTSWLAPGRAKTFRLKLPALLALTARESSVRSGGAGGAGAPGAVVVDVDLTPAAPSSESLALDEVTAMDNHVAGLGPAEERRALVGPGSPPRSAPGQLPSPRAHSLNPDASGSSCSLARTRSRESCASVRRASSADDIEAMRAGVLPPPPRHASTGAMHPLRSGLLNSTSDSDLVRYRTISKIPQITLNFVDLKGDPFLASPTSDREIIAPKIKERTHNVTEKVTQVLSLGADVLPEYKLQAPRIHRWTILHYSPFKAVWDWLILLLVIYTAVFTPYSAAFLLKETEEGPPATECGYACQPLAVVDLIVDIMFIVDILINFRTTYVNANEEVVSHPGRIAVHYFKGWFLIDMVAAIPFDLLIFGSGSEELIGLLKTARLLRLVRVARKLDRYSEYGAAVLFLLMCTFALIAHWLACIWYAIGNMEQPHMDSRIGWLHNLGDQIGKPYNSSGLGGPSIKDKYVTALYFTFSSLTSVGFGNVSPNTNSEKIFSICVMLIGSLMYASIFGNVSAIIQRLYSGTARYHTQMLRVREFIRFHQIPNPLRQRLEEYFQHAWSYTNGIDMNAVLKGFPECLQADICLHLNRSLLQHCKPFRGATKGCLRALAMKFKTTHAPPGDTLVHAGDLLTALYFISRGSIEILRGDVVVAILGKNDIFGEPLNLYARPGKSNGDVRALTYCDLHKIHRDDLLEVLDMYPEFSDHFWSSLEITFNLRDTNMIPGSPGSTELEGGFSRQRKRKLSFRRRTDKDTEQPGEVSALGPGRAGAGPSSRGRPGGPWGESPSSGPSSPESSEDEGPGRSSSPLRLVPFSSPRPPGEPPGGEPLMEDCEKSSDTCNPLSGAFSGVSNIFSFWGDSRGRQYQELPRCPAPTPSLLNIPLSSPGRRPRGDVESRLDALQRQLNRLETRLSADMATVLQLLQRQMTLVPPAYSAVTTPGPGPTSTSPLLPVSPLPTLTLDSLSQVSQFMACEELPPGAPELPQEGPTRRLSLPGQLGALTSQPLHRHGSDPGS

| Compound | hERG current change (%, negative = inhibition) at 1uM |
| --- | --- |
| CCOc1ccccc1NC(=O)C(NCCN(C)C)c1ccccc1.O=C(O)C(=O)O (stereo not drawn) | -49.1% |
| COc1ccccc1NC(=O)N1CCN(c2ccc3nnc(-c4ccc(F)cc4)n3n2)CC1 | 13.5% |
| CC(C)OCCCn1c(=NC(=O)c2ccncc2)c(C#N)cc2c(=O)n3ccccc3nc21 | -63.4% |
| CCOc1ccc(CCNC(=O)COC(=O)/C=C/c2ccco2)cc1OCC | 15.9% |
| COC(=O)CCCNS(=O)(=O)c1ccc2ccccc2c1 | 10.7% |
| Cn1c(C(=O)N2CCN(c3ccc(Cl)cc3)CC2)cc2c(=O)[nH]c3ccccc3c21 | -56% |
| CCc1cc2c(=O)n(Cc3ccco3)c(SCC(=O)NC3CCS(=O)(=O)C3)nc2s1 (stereo not drawn) | -29.7% |
| CCCCCc1nc2c(c3c1CCCC3)CCCC2 | -51.7% |
| Cc1cc(C)nc(/N=C2\NC(=O)CC3C(=O)NCCN23)n1 (stereo not drawn) | 13.1% |
| COc1ccc(CCN(C)C/C=C/c2ccccc2)cc1OC | -43.3% |
| CC(=O)c1ccc(OCC(O)CN2CCN(c3ccc(F)cc3)CC2)cc1.Cl (stereo not drawn) | -64.9% |
| CCCOc1cccc(C(=O)NCCNC(=O)c2ccco2)c1 | 18.6% |
| COc1ccc(NC(=S)N2CCC(NC(=O)c3ccc(OC)cc3)CC2)cc1 | 11.3% |
| COc1ccc(OCC(=O)Nc2ccc3c(c2)nc(CCN2CCCCC2)n3C)cc1 | -31.3% |
| Cc1ccc2nc3c(cc(C(=O)NC4CCCC4)c(=N)n3C3CCCCC3)c(=O)n2c1 | -86.2% |
| O=C(CN1CCN(c2ccccc2)CC1)Nc1ccc(OCc2ccccc2)cc1 | 13.4% |
| Cc1ccc(C(=O)N/C(=C\c2ccc(F)cc2)C(=O)NCCCn2ccnc2)cc1 | -85.1% |
| CC1=CC2=NC(=O)CC(C)(C(=O)N(CC(=O)NC(C)(C)C)Cc3cccs3)N2C=C1 (stereo not drawn) | -2.79% |
| OCC1(Cc2ccc(Cl)cc2)CCN(Cc2ccccc2F)CC1 | -18.4% |
| COc1ccccc1-c1nnc(SCC(=O)NC2CCS(=O)(=O)C2)n1CCc1ccccc1 (stereo not drawn) | 11.2% |

| Compound | hERG current change (%, negative = inhibition) at 1uM |
| --- | --- |
| COc1cccc2c1OCC(C(=O)OCc1cccnc1)=C2 | 10.4% |
| O=C(CCCC(=O)N1CCN(c2cccc(Cl)c2)CC1)c1ccccc1 | 1.83% |
| N=c1c2c(ncn1Cc1ccco1)Oc1c(ccc3ccccc13)C2c1ccccc1 (stereo not drawn) | 1.59% |
| O=C(O)c1cc(-c2ccc(N3CCOCC3)cc2)nn1-c1ccc(F)cc1F | 12.7% |
| CCn1c(=N)n(CC(O)COc2cccc(C)c2)c2ccccc21.Cl (stereo not drawn) | -16% |
| COc1cccc(/C=N/NC(=O)NC23CC4CC(CC(C4)C2)C3)c1O | 6.53% |
| CCN1CCN(c2ccc(S(=O)(=O)N3CCCCC3)cc2NC(=O)c2ccc(F)cc2)CC1 | -16.7% |
| Cc1ccc(N2CC(C(=O)N3CCC4(CC3)CC(=O)c3ccccc3O4)CC2=O)cc1C (stereo not drawn) | -6.22% |
| Cc1c(CN(C)C)c2c(n1C)C(=O)c1ccc(Br)cc1-2.Cl | -2.4% |
| C/C=C/c1ccc(OCCCNC)c(OC)c1.O=C(O)C(=O)O | -10.9% |
| CC(=O)c1cc(C#N)c(SCc2ccc([N+](=O)[O-])cc2)nc1C | 10.4% |
| CC1CCc2nc(NC(=O)Cc3cccs3)sc2C1 (stereo not drawn) | 12.7% |
| Cc1ccc(Cn2cnc3ccccc32)cc1 | 13% |
| Cc1ccsc1C(=O)C1CCCN(Cc2cc(F)ccc2-n2cccn2)C1 (stereo not drawn) | -45.5% |
| COc1ccc(NC(=O)CN2CCN(CC(=O)Nc3ccccc3F)CC2)c(OC)c1 | -19.6% |
| CC(C)C[C@H](NC(=O)c1[nH]cnc1C(=O)N[C@@H](Cc1ccccc1)C(=O)OCc1ccccc1)C(=O)OCc1ccccc1 | 10.2% |
| CCN(CC)CCn1c(NS(=O)(=O)c2ccc(Cl)cc2)nc2ccccc21.Cl | -69% |
| N#Cc1ccc(N2CCCNCC2)nc1 | -90.9% |
| COc1ccc(CNn2c(-c3cccc(C)c3)nc3ccccc3c2=O)cc1OC | -54.8% |
| CCOC(=O)C1(CCOc2ccccc2)CCN(Cc2cnc(SC)nc2)CC1 | -28.4% |

| Compound | hERG current change (%, negative = inhibition) at 1uM |
| --- | --- |
| COc1ccccc1C(=O)Nc1ccnn1C1CCN(Cc2ccc3nonc3c2)CC1 | -61.8% |
| CCCn1c(N)c(C(=O)CN(C)CC(=O)Nc2c(Cl)cccc2Cl)c(=O)[nH]c1=O | 0.55% |
| CCN1CCN(C(=S)c2ccc(SC)cc2)CC1 | -18% |
| CC1(C)CC(NC(=O)COc2ccc3ccc(=O)oc3c2)CC(C)(C)N1 | 13.6% |
| Cc1cc2n(n1)SC(Nc1cc(Cl)ccc1Cl)N2 (stereo not drawn) | 7.4% |
| CCOC(=O)c1cnc(N)nc1C(F)(F)F | -2.92% |
| COc1cccc(CN2CCC(n3nccc3NC(=O)CCCc3ccccc3)CC2)c1O | -55.4% |
| Cc1oc(-c2ccccc2Cl)nc1CN1C(=O)CN=C(c2ccccc2)c2ccccc21 | 9.3% |
| O=C(NC1CCCN(Cc2ccc(Cl)cc2)C1)c1c(F)cccc1F (stereo not drawn) | 17.1% |
| CNc1cccc2c1C(=O)c1ccccc1C2=O | 5.62% |
| O=C(Nc1ccc(OC(F)(F)F)cc1)C1CCCN(S(=O)(=O)c2cccnc2)C1 (stereo not drawn) | -4.09% |
| Nc1[nH]c(N=NC(=O)c2ccccc2O)c2ccccc12 | -57.5% |
| CCOc1ccccc1CN1CCN(Cc2nc3c(s2)CCCC3)CC1CCO (stereo not drawn) | -26.6% |
| Brc1ccc(OCCCCN2CCCCC2)cc1 | -11.6% |
| CCOc1ccc(NC(=O)CN2CCN(C3c4ccccc4-c4ccccc43)CC2)cc1 | -25.5% |
| Nc1nnc(SCC(=O)OCc2ccccc2)s1 | 14.4% |
| N=c1c(C(=O)NCc2ccco2)cc2c(=O)n3ccccc3nc2n1C1CCCC1 | -82.2% |
| CCOC(=O)C1(Cc2ccccc2)CCN(CC2CC=CCC2)CC1 (stereo not drawn) | -5.83% |
| CCOC(=O)c1nnc(-c2ccccc2)nc1NC | 2.74% |
| Nc1[nH]c(=O)nc(Nc2ccccc2)c1N=O | 8.79% |

— article PMC4336329 (PLoS ONE, 2015)
